# Results reported in PubChem BioAssay (EPA / NIEHS).
# Where “and” joins values, the source holds several entries; their conditions need not be identical. Identical values can stand only once. Results filed as inconclusive are left out. Calls of active or inactive are those of the source. Rule for the calls, unless noted: active = hit-call score of the fitted dose curve at least 0.9, where 1 is the maximum; inactive = score below 0.9.
# Columns and labels:
# TTR (gene 7276) = assay: CCTE_GLTED_hTTR_0.125uM: CCTE's human Transthyretin (hTTR) Inhibition Assay, with 0.125uM TTR, Great Lakes Toxicology and Ecology Division (GLTED) Lab (AID 2284431);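 note: hits lower the fluorescence signal relative to DMSO baseline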
# Method in brief: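 Probe-displacement format: chemicals competing for the T4 site release ANSA from 0.125uM TTR during a 2 h incubation, measured by fluorescence at 380 excitation and 475 emission.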
# [1] = CCTE_Padilla_ZF_Score.Tail: CCTE's 144 Hour Post-fertilization zebrafish Assay Score for Tail Malformation, Padilla Lab (AID 2284414)
# Method in brief: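 Wild-type zebrafish embryos, one per well in 200 uL 10% Hanks', dosed at 6-8 hpf, sealed, and kept at 26 C on a 14:10 h light cycle. Chemical was rinsed out at 5 dpf. Blinded brightfield scoring of tail defects followed at 6 dpf.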
# [2] = CCTE_Padilla_ZF_Score.Blood_pooling: CCTE's 144 Hour Post-fertilization zebrafish Assay Score for Blood Pooling, Padilla Lab (AID 2284415)
# Method in brief: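 Wild-type outbred zebrafish embryos, one per well in 10% Hanks', exposed from 6–8 hpf in sealed plates at 26C on 14:10 h light:dark, rinsed at 5 dpf. Blinded stereomicroscope scoring of blood pooling at 6 dpf; gain-of-signal versus DMSO.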
# [3] = CCTE_Padilla_ZF_Score.Any: CCTE's 144 Hour Post-fertilization zebrafish Assay Score for Any Mortality or Malformation, Padilla Lab (AID 2284416)
# Method in brief: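 Wild-type zebrafish embryos with chorions, one per well in 10% Hanks' from 6–8 hpf, dosed in sealed plates at 26 C, 14:10 h light:dark; rinsed at 5 dpf; blinded scoring at 6 dpf for death or malformation, versus DMSO.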
# [4] = test system: SRY-box transcription factor 2 (SOX2) Protein Expression, Deisenroth Lab, SOX2 (gene 6657); assay: CCTE_Deisenroth_DEVTOX-GLR_Endo_SOX2: CCTE's DevTox GLR-Endo Assay Evaluation of SRY-box transcription factor 2 (SOX2) Protein Expression, Deisenroth Lab (AID 2284412; active = hit-call score of the fitted dose curve at least 0.9, where 1 is the maximum)
# Method in brief: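 RUES2-GLR human pluripotent cells were seeded 24 h, then differentiated 48 h with two chemical exposures 24 h apart. Cells were fixed, nuclei stained and imaged by high-content microscopy. Endpoint is %SOX2+ cells over cell count, minus 0.2% DMSO control; 10-point series 1 nM–200 uM.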
# [5] = test system: SRY-box transcription factor 17 (SOX17) Protein Expression, Deisenroth Lab, SOX17 (gene 64321); assay: CCTE_Deisenroth_DEVTOX-GLR_Endo_SOX17: CCTE's DevTox GLR-Endo Assay Evaluation of SRY-box transcription factor 17 (SOX17) Protein Expression, Deisenroth Lab (AID 2284413)
# Method in brief: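 Seed RUES2-GLR cells 24 h; start endoderm differentiation; dose at 0 and 24 h (1 nM - 200 uM, 10 points); fix at 48 h, stain nuclei, image 5 fields/well; compute SOX17+/total cells vs 0.2% DMSO.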
# [6] = test system: Brachyury (BRA) Protein Expression, TBXT (gene 6862); assay: CCTE_Deisenroth_DEVTOX-GLR_Endo_BRA: CCTE's DevTox GLR-Endo Assay Evaluation of Brachyury (BRA) Protein Expression, Deisenroth Lab (AID 2284417)
# Method in brief: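 Read-out: BRA+ cell count divided by total cell count by high-content imaging (5 fields per well), expressed relative to 0.2% DMSO solvent control. RUES2-GLR cells dosed twice over a 48 h differentiation; concentrations 1 nM - 200 uM.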
# [7] = CCTE_Deisenroth_DEVTOX-GLR_Endo_CellCount: Viability Assessment in CCTE's DevTox GLR-Endo Assay, Deisenroth Lab (AID 2284420)
# Method in brief: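 Viability in differentiating RUES2-GLR cultures is scored by fluorescent nuclear counts after 48 h and two 24-hourly chemical treatments, as percent change from the 0.2% DMSO control.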
# [8] = test system: SRY-box transcription factor 17 (SOX17) Protein Expression, Deisenroth Lab, SOX17 (gene 64321); assay: CCTE_Deisenroth_DEVTOX-GLR_Pluri_SOX17: CCTE's DevTox GLR-Pluri Assay Evaluation of SRY-box transcription factor 17 (SOX17) Protein Expression, Deisenroth Lab (AID 2284427; active = hit-call score of the fitted dose curve at least 0.9, where 1 is the maximum)
# Method in brief: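 Seed cells 24 h; differentiate 48 h, dosing at 0 and 24 h (1 nM - 200 uM); fix, stain nuclei, image 5 fields per well; count SOX17+ cells over total cells and subtract 0.2% DMSO control.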
# [9] = test system: SRY-box transcription factor 2 (SOX2) Protein Expression, Deisenroth Lab, SOX2 (gene 6657); assay: CCTE_Deisenroth_DEVTOX-GLR_Pluri_SOX2: CCTE's DevTox GLR-Pluri Assay Evaluation of SRY-box transcription factor 2 (SOX2) Protein Expression, Deisenroth Lab (AID 2284428)
# Method in brief: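 SOX2 expression frequency is scored in a human pluripotent reporter line, RUES2-GLR, exposed to chemicals twice over 48 h. Imaging-based SOX2+ cell percentage is normalized as change versus 0.2% DMSO.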
# [10] = test system: Brachyury (BRA) Protein Expression, Deisenroth Lab, TBXT (gene 6862); assay: CCTE_Deisenroth_DEVTOX-GLR_Pluri_BRA: CCTE's DevTox GLR-Pluri Assay Evaluation of Brachyury (BRA) Protein Expression, Deisenroth Lab (AID 2284429; active = hit-call score of the fitted dose curve at least 0.9, where 1 is the maximum)
# Method in brief: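 An inducible fluorescent BRA reporter in RUES2-GLR cells tracks mesoderm differentiation. Compounds (10 concentrations, 1 nM - 200 uM) are dosed twice within a 48-h differentiation. The endpoint subtracts the 0.2% DMSO control from percent BRA+ cells.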
# [11] = CCTE_Deisenroth_DEVTOX-GLR_Pluri_CellCount: Viability Assessment in CCTE's DevTox GLR-Pluri Assay Evaluation of Total Cell Counts, Deisenroth Lab (AID 2284430)
# Method in brief: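 RUES2-GLR human pluripotent cells, seeded 24 h, then differentiated 48 h with two chemical exposures 24 h apart; 10-point series 1 nM - 200 uM. Fixed, nuclear-stained, imaged (5 fields/well); nuclei count as % change vs 0.2% DMSO.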
smiles,measurement,setting,value
CCC(C)(c1ccc(O)cc1)c1ccc(O)cc1,AC50,TTR (gene 7276),9.26 µM (active)
O=S(=O)(O)C(F)(F)C(F)(F)C(F)(F)C(F)(F)C(F)(F)C(F)(F)F,outcome,[1],inactive
same,outcome,[2],inactive
same,AC50,[3],36.4 µM (active) and 34.4 µM (active)
same,AC50,TTR (gene 7276),0.0856 µM (active)
CC(c1ccc(O)cc1)(c1ccc(O)cc1)c1ccc(O)cc1,AC50,TTR (gene 7276),1.48 µM (active)
Cc1cc(-c2ccc(N)c(C)c2)ccc1N,AC50,TTR (gene 7276),92.7 nM (active) and 178 nM (active)
CCCCCCCCCc1ccc(O)cc1,AC50,TTR (gene 7276),3.03 µM (active)
C=CC(N)=O,outcome,[4],inactive
same,outcome,[5],inactive
same,outcome,[6],inactive
same,outcome,[7],inactive
same,outcome,[8],inactive
same,outcome,[9],inactive
same,outcome,[10],inactive
same,outcome,[11],inactive
O=C(O)C(F)(F)C(F)(F)C(F)(F)C(F)(F)C(F)(F)C(F)(F)C(F)(F)C(F)(F)C(F)(F)F,outcome,[1],inactive
same,outcome,[2],inactive
same,AC50,[3],10.7 µM (active)
same,AC50,TTR (gene 7276),0.646 µM (active)
NS(=O)(=O)C(F)(F)C(F)(F)C(F)(F)C(F)(F)C(F)(F)C(F)(F)C(F)(F)C(F)(F)F,outcome,[1],inactive
same,outcome,[2],inactive
same,AC50,[3],0.747 µM (active)
same,AC50,TTR (gene 7276),0.683 µM (active)
O=NN(c1ccccc1)c1ccccc1,AC50,TTR (gene 7276),14.2 µM (active)
O=C(O)C(F)(F)C(F)(F)C(F)(F)C(F)(F)C(F)(F)C(F)(F)C(F)(F)C(F)(F)F,outcome,[1],inactive
same,outcome,[2],inactive
same,AC50,[3],29.1 µM (active)
same,AC50,TTR (gene 7276),0.21 µM (active)
CC(C)(c1ccccc1)c1ccc(O)cc1,AC50,TTR (gene 7276),0.888 µM (active)
CC1=C2C[C@H]3[C@@H](CC=C4C[C@@H](O)CC[C@@]43C)[C@@H]2CC[C@]12O[C@@H]1C[C@H](C)CN[C@H]1[C@H]2C,outcome,[5],inactive
same,outcome,[6],inactive
same,outcome,[7],inactive
same,outcome,[8],inactive
same,outcome,[9],inactive
same,outcome,[10],inactive
same,outcome,[11],inactive
O=S(=O)(O)C(F)(F)C(F)(F)C(F)(F)C(F)(F)F,outcome,[1],inactive
same,outcome,[2],inactive
same,outcome,[3],inactive
same,AC50,TTR (gene 7276),2.08 µM (active)
Cc1cc(O)ccc1Cl,AC50,TTR (gene 7276),20.5 µM (active)
O=C(O)C(F)(F)C(F)(F)C(F)(F)C(F)(F)C(F)(F)F,outcome,[1],inactive
same,outcome,[2],inactive
same,outcome,[3],inactive
same,AC50,TTR (gene 7276),1.92 µM (active)
Clc1ccc(C(Cl)(Cl)Cl)cc1,AC50,TTR (gene 7276),1.04 µM (active)
Oc1ccc(C(c2ccc(O)cc2)(C(F)(F)F)C(F)(F)F)cc1,AC50,TTR (gene 7276),2.53 µM (active)
CCC(C)c1cc([N+](=O)[O-])cc([N+](=O)[O-])c1O (centres undefined),AC50,TTR (gene 7276),0.0883 µM (active)
